Bioassay records deposited in PubChem BioAssay by ICCB-Longwood Screening Facility, Harvard Medical School.
S aureus helic: S. aureus DNA helicase inhibition; purified S. aureus helicase, fluorescence unwinding assay; 120,000 compounds, 0.05% hits; inhibition, % (no concentration beside the values); in the data active means inhibition above about 25%, passing the limit was not always enough;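 further: 0% = mean of negative control wells and 100% = mean of positive control wells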
Sa growth 42C: S. aureus growth inhibition. S. aureus RN4220 growth, OD600, 20 h, 42 °C; hits give low values. 170,000 compounds, 0.53% hits. relative growth, % (test concentration not listed). AID 720641;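 active means relative growth at most 50% at the other temperature and 20+ points below 30 °C, or under 10% at both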
The depositor's hits bear a star; . = no result given; ! = a repeat was not active. The full list was thinned out, with hits kept by preference.

SMILES	S aureus helic	Sa growth 42C
COCCn1nnnc1C(CC(C)C)N1CCN(c2cc(Cl)ccc2C)CC1 (stereo not given)	7.0	97.8
CO[C@H]1C=CO[C@@]2(C)Oc3c(C)c(O)c4c(O)c(c(C=NN5CCN(C6CCCC6)CC5)c(O)c4c3C2=O)NC(=O)C(C)=CC=C[C@H](C)[C@H](O)[C@@H](C)[C@@H](O)[C@@H](C)[C@H](OC(C)=O)[C@@H]1C	.	3.9*
CCc1ccc[n+](OC(=O)N(CC)CC)c1	15.0	0.1*
COC(=O)c1ccc2[nH]c3c(c2c1)CCCC3	10.0	82.8
c1cncc(N=c2scc(-c3cccs3)n2CCCn2ccnc2)c1	7.0	106.4
COC(=O)c1cnc2sc3ccccc3n2c1=O	-5.0	82.0
Cc1ccccc1CS(=O)(=O)c1ncc(Cl)c(C(=O)Nc2nnc(C(C)C)s2)n1	.	5.7*
Cc1ccc(C)c(-c2nnc(NC(=O)c3ccc(S(=O)(=O)N4CCc5ccccc54)cc3)o2)c1	21.0	1.9*
Nc1nnc(SCC(=O)OCC(=O)N2CCCCC2)s1	2.0	83.2
O=c1[nH]c2nonc2nc1Nc1ccccc1F	2.0	29.4
Cc1ccc(S(=O)(=O)N2CCC(C(=O)N/N=C/c3ccccn3)CC2)cc1	4.0	92.5
N#CCOc1ccc2c3c(c(=O)oc2c1)CCC3	-8.0	76.3
CC(C)(C)c1csc(NC(=O)CSC2=NCCS2)n1	-3.0	87.5
C=C1c2ccccc2N=C(SCC(=O)Nc2cccnc2Cl)N1C	11.0	74.8
COc1ccc(Nc2cc(C)nc3ccc(OC)cc23)cc1	63.0*	88.0
Cc1ccc(Nc2cc(C)nc(-n3nc(C)cc3C)n2)cc1	.	0.2*
CCc1ccc2cc(CNC3CCCCC3)c(=O)[nH]c2c1	4.0	82.9
O=C(CCN1CCOCC1)c1ccc(Br)cc1	5.0	-0.4*
N#Cc1cccc(C(=O)NCc2ccccc2)c1	10.0	97.6
N#Cc1ccc(N2C(=O)c3ccccc3C2=O)cc1	-3.0	84.0
CCCN1CCN(C(=O)c2ccc(-n3c(-c4ccccc4)nc4cccnc43)cc2)CC1	-20.0	95.2
Cc1c(Cl)sn(-c2ccc(Cl)cc2)c1=O	11.0	-1.2*
CCn1ccc(C(C)C)c1-c1ccccc1	3.0	101.5
O=C(NC(=S)Nc1ccncc1)c1ccccc1	.	119.2
Cc1cc(C)cc(C(=O)NCC(c2ccc(N(C)C)cc2)N2CCCC2)c1 (stereo not given)	.	89.2
SMILES	S aureus helic	Sa growth 42C
O=C(O)CCc1nc2ncccc2c(=O)n1Cc1ccc(F)cc1	-3.0	105.2
CC1c2ccsc2CCN1C(=S)NC(=O)c1cccs1 (stereo not given)	.	-0.4*
Cc1ccc(C(CC(=O)Nc2ccccn2)N2Cc3ccccc3C2=O)cc1 (stereo not given)	-22.0	95.2
COC(=O)c1ccc(CSc2ccc(Br)cc2)o1	0.0	125.2
COc1cc2c(cc1OC)CC(C(=O)O)NC2 (stereo not given)	-15.0	95.3
Cc1ccc2c(CC(=O)N3CCN(c4ncccn4)CC3)coc2c1	-4.0	96.2
CCCCS(=O)c1sc2nc(-c3cccs3)cc(-c3ccccc3)c2c1N (stereo not given)	8.0	12.5*
C=CCn1c(SCC(=O)c2cccs2)nc2scc(-c3ccccc3)c2c1=O	-13.0	129.9
CN(Cc1coc(-c2ccccc2)n1)Cc1coc(-c2ccccc2)n1	-23.0	-1.3*
CCN(CC)CCCNc1nc2cc(OC)c(OC)cc2c2nc(-c3ccccc3)nn12	74.0*	104.4
O=c1oc2ccccc2c(O)c1C=Nc1ccccc1	9.0	94.5
O=c1[nH]c(=O)n(C2CCCO2)cc1F (stereo not given)	-14.0	6.6*!
COc1ccc(-c2noc(CSc3nnc(-c4ccncc4)n3CC(C)C)n2)cc1	-9.0	111.4
CCOC(=O)C1CCN(Cc2coc3ccc(C)cc3c2=O)CC1	0.0	101.1
CCc1nnc(NC(=O)c2nc(S(=O)(=O)Cc3ccc(C)cc3)ncc2Cl)s1	.	11.1
COC(CNc1ncnc2c1c(-c1ccccc1)cn2-c1ccccc1)OC	-1.0	.
Cc1cc(C)c2c(=O)cc(CSCC(=O)Nc3nnc(C)s3)[nH]c2c1	.	-0.5*
Cc1cc(C(=O)Nc2ccc(Cl)cc2)c2c(C)nn(-c3ccccc3)c2n1	.	105.5
CCSc1nc2ccccc2s1	-22.0	85.4
O=C(O)CCP(=O)(O)CN1CCCCC1	-31.0	99.4
Cn1c(=NC(=O)CSCC(=O)N2CCN(c3ccccc3)CC2)sc2ccccc21	9.0	108.6
CC(=O)OCC1=C(C(=O)O)N2C(=O)[C@@H](NC(=O)CSc3ccncc3)[C@H]2SC1	.	-0.3*
N#CCc1cccc(N)c1	30.0	86.1
O=C(Cn1cnc2onc(-c3ccc(F)cc3)c2c1=O)N1CCN(Cc2ccc3c(c2)OCO3)CC1	4.0	91.5
CCOC(=O)c1c(-c2c(Cl)cccc2Cl)noc1C	.	0.5*
COc1ccccc1C(C)NCC(=O)Nc1ccccc1C#N (stereo not given)	-3.0	86.3
